From PubChem BioAssay (NCATS) come the findings set out here.

Assay [1] relates to CRL-7250. The assay can be described thus: Cytotoxic Profiling of Annotated Libraries Using Quantitative High-Throughput Screening (AID 1296008). Note: nearly all actives have a fitted effect of over 60% in size. Particulars: Five cell lines viability, CellTiter-Glo ATP luminescence, 48-72 h; max response: stronger effect = lower value. The gist of the method: (§1)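 Cytotoxicity was measured as CellTiter-Glo ATP luminescence, read after 10 min at room temperature. Compound treatment of the cells lasted 48 or 72 hr at 37 degrees Celsius in a qHTS format.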
In general terms: In ATP-based viability assays light output follows the ATP content of the culture.

Assay [2] relates to HEK293. The description is as above. Particulars: Five cell lines viability, CellTiter-Glo ATP luminescence, 48-72 h; max response: stronger effect = lower value. The gist of the method:
as §1

Results filed as inconclusive are left out. A number with no mark means an inactive call. Active and inactive are the calls of the source. Calls come from the whole dose curve; as a rule, active = well fitted inhibition curve with a large enough effect; inconclusive = small, poorly fitted or top-dose-only effect; inactive = flat fitted curve, though single readings scatter.
% is set by controls: 0 for no effect and ±100 for the full control effect; potency is the fitted concentration of half-maximal effect.

For `CC(=O)O[C@@H]1c2c3c(cc(O)c2C(=O)O[C@@H]1C)O[C@@]1(C)[C@@H](O)C[C@H]2C(C)(C)C(=O)C=C[C@]2(C)[C@@H]1C3`, the max response in assay [1] was -27.6%; in assay [2], -27.5%.
The like results for `NC(=O)Nc1cc(-c2cccc(F)c2)sc1C(=O)NC1CCCNC1` (centres undefined) were, in that order, -112% and -108%.
For `CC1=CC(=O)[C@H]2C(C)(C)CCC[C@]2(C)[C@@]1(O)CO`, the max response in assay [1] is -8.81%; in assay [2] it was -15.2%.
For the compound `CC(C)=CCC[C@](C)(O[C@@H]1O[C@H](CO)[C@@H](O)[C@H](O)[C@H]1O)[C@H]1CC[C@]2(C)[C@@H]1[C@H](O)CC1[C@@]3(C)CC[C@H](O)C(C)(C)C3[C@@H](O[C@@H]3O[C@H](CO)[C@@H](O)[C@H](O)[C@H]3O[C@@H]3OC[C@@H](O)[C@H](O)[C@H]3O)C[C@]12C` (some centres undefined), the max response in assay [1] is -28%; in assay [2], -0.716%.
For `CC[C@]1(O)CC2CN(CCc3c([nH]c4ccccc34)[C@@](C(=O)OC)(c3cc4c(cc3OC)N(C=O)[C@H]3[C@@](O)(C(=O)OC)[C@H](OC(C)=O)[C@]5(CC)C=CCN6CC[C@]43[C@@H]65)C2)C1` (some centres undefined), the Potency in assay [1] is 0.064 µM (active); in assay [2], 0.0321 µM (active).
The like results for `CC(=O)OC1C(=O)C2(C)C(O)CC3OCC3(OC(C)=O)C2C(OC(=O)c2ccccc2)C2(O)CC(OC(=O)C(O)C(NC(=O)c3ccccc3)c3ccccc3)C(C)=C1C2(C)C` (centres undefined) were, in that order, 0.058 µM (active) and 0.0073 µM (active).
In the case of `COCCOc1cnc2ccn([C@H](C)c3nnc4c(F)cc(-c5cnn(C)c5)cn34)c(=O)c2c1`, in assay [1], the compound was classed as inactive. For the same compound, the max response in assay [2] is 1.47%.
